25 compounds from PubChem BioAssay (NCATS) can be followed below.

The term viability denotes a read-out of living cells in per cent, often relative to untreated cells.

Assay [1] deals with Cellular tumor antigen p53 (Homo sapiens) (UniProt P04637). The experiment in a line: Primary qHTS for small molecule compounds that upregulate eGFP-tagged delta133p53alpha (in N-terminal) cells. (AID 2060322). Further: nearly all actives have a fitted effect of over 75% in size. Further: potency means the concentration at half of the fitted maximal effect.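 On activation: series mostly up to about 56 µM; 0% = DMSO vehicle and 100% = reference activator.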 The note with it: NCI-H358 eGFP-delta133p53alpha fluorescence, 24 h; activation: active compounds read high. A digest of the protocol:
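NCI-H358 cells pre-induced 24 h with 10 ng/ml doxycycline to express N-terminal eGFP-delta133p53alpha, then dosed 24 h at 37C without doxycycline; fixed, Hoechst-stained, GFP intensity by laser scanning cytometry, normalized to DMSO (0%) and 57.5 uM 5-azacytidine (100%).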
(In general: qHTS replaces the single test concentration by a dilution series.)

Assay [2] addresses Aldehyde dehydrogenase, mitochondrial (Homo sapiens) (UniProt P05091). Nature of the assay: qHTS for Inhibitors of the Aldehyde Dehydrogenase Family (ALDH2) Primary screen (AID 2061308).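 Further: plate controls were vehicle for no effect and reference inhibitor for full effect; nearly all actives have a fitted effect of over 55% in size.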
The target in assay [3] is Retinaldehyde dehydrogenase 3 (Homo sapiens) (UniProt P47895). The experiment in a line: qHTS for Inhibitors of the Aldehyde Dehydrogenase Family (ALDH1A3) Primary screen (AID 2061315).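 Further: plate controls were DMSO vehicle for no effect and reference inhibitor for full effect.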
Assay [4] is described as follows: BET inhibitor-based combinations targeting novel dependencies in MECOM-rearranged (r) AML: SET-2 cell line (AID 2202231). Further: nearly all actives have a fitted effect of over 35% in size. Further: potency means the concentration at half of the fitted maximal effect.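 On viability: plate controls were DMSO treated cells for no effect and wells without cells for full effect.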 The conditions noted are these: SET-2 AML cells viability, CellTiter-Glo luminescence, 48 h; viability: active compounds read low, concentration not given here. A digest of the protocol:
(§1)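 Cells were plated at 500 per well and exposed to an 11-point dose series of each drug for 48 hr. Viability was measured by CellTiter-Glo luminescence, normalized to DMSO and empty-well controls, and summarized as AUC and per-cell-line Z-AUC.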
For orientation: ATP-based viability assays read luminescence as a measure of living cells.

Assay [5] in a line: BET inhibitor-based combinations targeting novel dependencies in MECOM-rearranged (r) AML: OCI-AML3 cell line (AID 2202232). Further: nearly all actives have a fitted effect of over 35% in size. Further: potency means the concentration at half of the fitted maximal effect. The conditions noted are these: Potency: OCI-AML3 viability. A digest of the protocol:
as §1

A short description of assay [6]: BET inhibitor-based combinations targeting novel dependencies in MECOM-rearranged (r) AML: MV-4-11 cell line (AID 2202233). Further: nearly all actives have a fitted effect of over 45% in size. Further: potency means the concentration at half of the fitted maximal effect. The essentials: (§2)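 Activity is given as area under the curve and as Z-AUC, mean-centred within each cell line. It comes from 11-point dose curves normalized to DMSO and empty wells. CellTiter-Glo luminescence was read after 48 hr drug exposure of 500 cells/well.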

The nature of assay [7]: BET inhibitor-based combinations targeting novel dependencies in MECOM-rearranged (r) AML: HNT-34 cell line (AID 2202234). Further: nearly all actives have a fitted effect of over 35% in size. Further: potency means the concentration at half of the fitted maximal effect. A digest of the protocol: as §2
The nature of assay [8]: BET inhibitor-based combinations targeting novel dependencies in MECOM-rearranged (r) AML: UCSD-AML1 cell line (AID 2202235). Further: nearly all actives have a fitted effect of over 40% in size. Further: potency means the concentration at half of the fitted maximal effect. A digest of the protocol:
as §2

The nature of assay [9]: BET inhibitor-based combinations targeting novel dependencies in MECOM-rearranged (r) AML: AML-194 cell line (AID 2202237;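 further: plate controls were vehicle wells for no effect and wells without cells for full effect; nearly all actives have a fitted effect of over 40% in size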). A digest of the protocol:
as §1

For assay [10], the target named is Retinaldehyde dehydrogenase 3 (Homo sapiens) (UniProt P47895). The experiment in a line: qHTS for Inhibitors of the Aldehyde Dehydrogenase Family (ALDH1A3) Confirmatory screens (AID 2061311). Further: potency means the concentration at half of the fitted maximal effect; nearly all actives have a fitted effect of over 60% in size.
For assay [11], the target named is Aldehyde dehydrogenase 1A1 (Homo sapiens) (UniProt P00352). Nature of the assay: qHTS for Inhibitors of the Aldehyde Dehydrogenase Family (ALDH1A1) Confirmatory screens (AID 2061316). Further: potency means the concentration at half of the fitted maximal effect; nearly all actives have a fitted effect of over 65% in size.
The nature of assay [12]: BET inhibitor-based combinations targeting novel dependencies in MECOM-rearranged (r) AML: AML-191 cell line (AID 2202236; further: nearly all actives have a fitted effect of over 35% in size; further: potency means the concentration at half of the fitted maximal effect). A digest of the protocol: as §1

SMILES strings stand for the structures. Where “and” joins values, the source holds several entries; their conditions need not be identical. Identical values can stand only once. Results filed as inconclusive are left out. Unmarked numbers belong to inactive results. Calls of active or inactive are those of the source. The call rests on the fitted dose curve; in most records, active means well fitted curve in the direction sought with a large enough effect; inconclusive means small, poorly fitted or top-dose-only effect, or another doubt; inactive means no such curve, though single readings can be large; an effect the other way counts as inactive or inconclusive. Numbered stars: 1 amine (or outer) side, 2 acyl side, 3 side chain; on linkers, the order of the positions; unused ones are H or OH. Square brackets hold non-standard residues; d marks the D form. Peptide text beside a SMILES is read from it. ξ: configuration not given here. X5 = O=C([C@@H](CC(O)CCl)O[*:1])[*:2]; aIle = CC[C@@H](C)[C@H](N)C(=O)O; ξLac(3-iPr) = CC(C)CC(O)C(=O)O; NMeV = CN[CH](C(=O)O)C(C)C; NMeA = CN[CH](C)C(=O)O; βAla = NCCC(=O)O

Sequence of Cellular tumor antigen p53 (Homo sapiens) (P04637 whole entry, looked up): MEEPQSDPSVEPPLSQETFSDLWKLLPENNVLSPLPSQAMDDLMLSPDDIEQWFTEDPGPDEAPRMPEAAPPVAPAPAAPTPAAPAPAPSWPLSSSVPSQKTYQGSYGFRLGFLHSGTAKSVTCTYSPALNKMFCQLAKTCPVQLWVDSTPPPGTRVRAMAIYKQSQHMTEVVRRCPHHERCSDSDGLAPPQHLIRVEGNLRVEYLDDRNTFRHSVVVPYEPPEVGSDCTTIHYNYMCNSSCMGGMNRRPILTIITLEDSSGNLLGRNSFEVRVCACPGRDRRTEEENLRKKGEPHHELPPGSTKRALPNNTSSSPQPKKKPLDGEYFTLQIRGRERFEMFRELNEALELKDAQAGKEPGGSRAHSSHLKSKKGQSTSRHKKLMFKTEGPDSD

Consider `CCOC(=O)c1ccnc2cc(C(OCCN3CCCCC3)c3ccccc3Cl)sc12` (stereo unspecified), for which the activation in [1] is -5.67%. The Potency result in assay [2] and in assay [3] was “inactive” in each case.
As for `CCOC(=O)c1ncn2c1CN(C)C(=O)c1c(I)cccc1-2`, in assay [1], the activation was 7.67%. Moreover, the Potency result in [2] and in assay [3] was “inactive” in each case.
Consider `C[C@]12CC[C@@H](O)C[C@H]1CC[C@@H]1[C@@H]2CC[C@]2(C)C(=O)CC[C@@H]12`, for which the activation in assay [1] is 3.67%. Moreover, the Potency entry in [2] and in assay [3] was “inactive” in each case.
With `CCN1C[C@]2(COC)CC[C@H](O)[C@@]34C5C[C@@H]6[C@@H](OC)C[C@@](OC(C)=O)(C5[C@@H]6OC(C)=O)[C@H]([C@H](OC)C23)[C@@H]14` (stereo partly specified), in assay [1], the activation was 8.04%. Also, the Potency entry in assay [2] and in assay [3] was “inactive” throughout.
Consider `C=C[C@H]1CN2CCC1C[C@H]2[C@H](O)c1ccnc2ccccc12` (stereo partly specified), for which the activation in assay [1] is -2.33%. Further, the Potency result in [2] and in assay [3] was “inactive” each time.
For `CC[C@@H](C)[C@@H]1NC(=O)[C@@H]2CCCN2C(=O)[C@@H](CC(O)CCl)OC(=O)CCNC(=O)[C@H](C)N(C)C(=O)[C@H](C(C)C)N(C)C1=O` (stereo partly specified) (cyclo([NMeA][βAla][X5]P[aIle][NMeV])), the activation in assay [1] was -10.7%. Moreover, the Potency result in assay [2] and in [3] was “inactive” each time.
On to `CC(O)(c1ccccc1)C(Cc1ccc(Cl)cc1)n1cncn1` (stereo unspecified), for which the activation in assay [1] is -8.59%. Further, the Potency entry in assay [2] and in [3] was “inactive” throughout.
`CCC(C)C1NC(=O)C2CCCN2C(=O)C(CC(C)C)OC(=O)CCNC(=O)C(C)N(C)C(=O)C(C(C)C)N(C)C1=O` (stereo unspecified) (cyclo([ξLac(3-iPr)]PI[NMeV][NMeA][βAla]); configuration not given here): the activation in assay [1] was -7.14%. Moreover, the Potency entry in [2] and in assay [3] was “inactive” in each case.
With `CN(CC[C@H](N)CC(=O)N[C@H]1C=C[C@@H](n2ccc(N)nc2=O)O[C@@H]1C(=O)O)C(=N)N`, the activation in assay [1] is 7.14%. The activity change, negative = inhibition is -3.48% [at 11.2 µM] in assay [2] and 7.62% [at 11.2 µM] in assay [3].
For the compound `CCCCCn1cc(C(=O)c2cccc3ccccc23)c2ccccc21`, in assay [1], the activation is 20.5%. Moreover, the Potency result in assay [2] and in assay [3] was “inactive” each time.
In the case of `C/C1=C/[C@@H](C)C/C=C/[C@H]2[C@@H]3O[C@]3(C)[C@@H](C)[C@H]3[C@H](Cc4c[nH]c5ccccc45)NC(=O)[C@]32C(=O)/C=C\C(=O)[C@@H]1O`, the Potency in assay [1] is 11.7 µM (active). The Potency result in [2] and in assay [3] was “inactive” in each case.
Take `C=CCN1C[C@H](C)N([C@H](c2ccc(C(=O)N(CC)CC)cc2)c2cccc(OC)c2)C[C@H]1C`: the activation in [1] was -16.4% and -0.333%. In addition, the activity change, negative = inhibition in assay [2] was -7.89% [at 11.2 µM]; in [3], 6.9% [at 11.2 µM].
Consider `C[C@@](O)(COc1ccc(C#N)cc1)C(=O)Nc1ccc(C#N)c(C(F)(F)F)c1`, for which, in assay [1], the activation is -6.21%. The Potency result in assay [2] and in [3] was “inactive” in each case.
`NC(=O)[C@@H](CC1CC1)[C@@H](CCC(F)(F)F)C(=O)N[C@H]1N=C(c2ccccc2)c2cccc(F)c2NC1=O`: in assay [1], the activation was -1.79%. In addition, the Potency result in [2], in assay [3], in assay [5], in assay [6], in assay [7] and in assay [8] was “inactive” in each case. Moreover, in assay [9], the Potency entry is “inactive”. Besides, the viability in assay [4] is 117%.
Take `CCC1CC2CN3CCc4c([nH]c5ccccc45)C(C(=O)OC)(C2)C13` (stereo unspecified): the activation in assay [1] was 3.05%. Besides, the Potency entry in assay [2] and in assay [3] was “inactive” throughout.
As for `CC[C@@H](C)[C@H]1C(=O)O[C@H](C(C)C)C(=O)N(C)[C@@H]([C@@H](C)CC)C(=O)O[C@H](C(C)C)C(=O)N(C)[C@@H]([C@H](C)CC)C(=O)O[C@H](C(C)C)C(=O)N1C`, the activation in assay [1] is 9.82%. Moreover, the Potency result in assay [2] and in assay [3] was “inactive” throughout.
For the compound `CC[C@H]1CN2CC[C@H]1C[C@@H]2[C@@H](O)c1ccnc2ccc(OC)cc12`, the activation in assay [1] is 17.9%. Also, the Potency result in [2] and in assay [3] was “inactive” throughout.
`COc1ccc2c(c[n+](C)c3c4cc5c(cc4ccc23)OCO5)c1OC`: the Potency in assay [1] was 43.2 µM (active); in assay [10] it was 7.12 µM (active); in [11], 6.34 µM (active); in [5], 5.9 µM (active); in assay [6] it was 5.25 µM (active).
For `O=C(Oc1ccc([N+](=O)[O-])cc1)N1CCC(C(O)(c2ccc3c(c2)OCO3)c2ccc3c(c2)OCO3)CC1`, the activation in [1] was 9.18% and -1.67%. Also, the Potency result in assay [2], in [3], in [6], in assay [12] and in assay [9] was “inactive” in each case. Also, the viability in assay [4] is 104%.
Regarding `Clc1ccc(N2C[C@H]3CC[C@@H](C2)N3)nn1`, in assay [1], the activation was -0.333%. Besides, in assay [3], the Potency result was “inactive”.
Consider `CCCCn1cc(C(=O)c2cccc3ccccc23)c2ccccc21`, for which the activation in assay [1] is 0.955%. Moreover, the Potency result in [2] and in assay [3] was “inactive” in each case.
For `O=C(NCC1CCOCC1)c1cnc(Nc2ccc(Cl)cc2Cl)nc1C(F)(F)F`, the activation in assay [1] was -5.35% and 9.55%. Besides, the Potency result in assay [2], in assay [3], in assay [7] and in assay [8] was “inactive” each time. In addition, the viability in [4] was 97.9%. Also, in assay [6], the Potency was 14.8 µM (active).
With `CNC(=O)c1ccc(N2C(=S)N(c3ccc(C#N)c(C(F)(F)F)c3)C(=O)C23CCC3)cc1F`, the activation in assay [1] was 38.4% and -8.11%. Also, the Potency entry in [2], in assay [3], in [12] and in assay [9] was “inactive” throughout.
Regarding `CN(N=O)c1ccc(O)c(O)c1`, the activation in assay [1] was -30.1%. The Potency in [10] was 12.7 µM (active).
As for `CC(C)[C@]12O[C@H]1[C@@H]1O[C@]13[C@]1(O[C@H]1C[C@H]1C4=C(CC[C@@]13C)C(=O)OC4)[C@@H]2O`, the Potency is 0.269 µM (active) in [1]; 0.059 µM (active) in assay [4]; 0.0372 µM (active) in assay [6]; 0.0742 µM (active) in assay [7]; 0.0417 µM (active) in assay [8]; 0.0372 µM (active) in assay [12]. The Potency result in assay [2] and in [3] was “inactive” in each case.
